Source: PubChem (several laboratories)
Rows were chosen to be rich in hits. Some 2.4% of all compounds tested hit in one or more screens of this group.
EP2 mod: modulates human prostaglandin E2 receptor EP2 signaling; induction, % at 25 µM; EP2-expressing cells, cAMP HTRF FRET, PGE2 co-stimulation; P43116; hit rate 0.83% among 260,000;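 active = compounds whose cAMP rise, as percent of the full-agonist control response, exceeds 60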;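 also: rat C6 glioma line stably carrying human EP2 under a CMV promoter; the protocol text gives 20 µM as final concentration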
S1P4 antag: human S1P4 receptor antagonism; O95977; S1P4-expressing cells, antagonist mode, reporter read-out; inhibition, % at 4.98 µM; hit rate 0.26% among 220,000; AID 1510; in the data active = inhibition above about 29%
Target sequence (O95977 whole entry, looked up): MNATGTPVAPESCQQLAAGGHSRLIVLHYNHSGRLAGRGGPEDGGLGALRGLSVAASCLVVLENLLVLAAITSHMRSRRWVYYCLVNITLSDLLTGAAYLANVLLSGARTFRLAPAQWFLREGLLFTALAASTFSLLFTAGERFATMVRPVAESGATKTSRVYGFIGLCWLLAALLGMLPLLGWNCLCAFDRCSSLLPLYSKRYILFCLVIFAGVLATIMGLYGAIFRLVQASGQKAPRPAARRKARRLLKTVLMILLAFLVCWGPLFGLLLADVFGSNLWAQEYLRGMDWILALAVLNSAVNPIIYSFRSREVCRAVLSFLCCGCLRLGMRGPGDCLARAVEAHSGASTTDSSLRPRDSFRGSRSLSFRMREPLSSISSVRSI
S1P4 agonist: human S1P4 receptor agonism; AID 1509; O95977; S1P4-expressing cell line, agonist reporter assay; hit rate 0.35% among 220,000; activation, % at 4.98 µM; in the data active = activation above about 11%
S1P3 antag-1: antagonists of human S1P3 receptor | CHO S1P3 NFAT-BLA reporter, FRET fluorescence, antagonist mode | inhibition, % at 4.98 µM | hit rate 0.27% among 170,000 | AID 485;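 active = inhibition above the plate cutoff, the mean inhibition of test wells on that plate plus 3 SD, cut at about 28% in these data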;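 also: cells challenged with S1P at its EC80 of 0.8 µM; blue over green emission ratio from cleaved BLA substrate after 4 h stimulation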
INS promoter inh: TRM-6 insulin promoter activity inhibition. TRM-6 cells (human fetal islet line), insulin promoter-eGFP reporter, imaging; reporter expression induced with tamoxifen. inhibition, % at 2 µM. hit rate 0.9% among 130,000. AID 1273;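 active = inhibition above the mean plus 3 SD, with well images judged a real hit on visual review, cut at about 60% in these data, passing the limit was not always enough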
PGE2 EP2 inh: inhibitors of human EP2 prostaglandin E2 receptor. P43116. hit rate 0.52% among 260,000. C6 glioma cells expressing human EP2, cAMP TR-FRET; cells stimulated with saturating PGE2. inhibition, % at 25 µM. AID 1422;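 active = percent inhibition above 40 after rounding to a whole number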;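 also: rat C6 glioma host cells with rolipram phosphodiesterase inhibitor present; the protocol text gives 20 µM as final concentration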
S1P3 antag-2: confirmation of human S1P3 receptor antagonists; inhibition, % at 4.98 µM; shares compounds with S1P3 antag-1; CHO S1P3 NFAT-BLA reporter, FRET, antagonist mode; hit rate 30% among 240;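 active = inhibition above the hit threshold that was computed for the earlier primary screen, cut at about 30% in these data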
Of the large screens only hits and unclear results are named; the others gave an inactive call (follow-up assays come after a bar, where shown).

Cc1ccc(CNC(=O)CN2C(=O)C3(OCCCO3)c3ccccc32)cc1	none (no result: INS promoter inh)
CCOc1ccc(NC(=O)N2CCCC2C(=O)Nc2ccc(NC(C)=O)cc2)cc1 (stereo unspecified)	none (no result: S1P4 antag, S1P4 agonist, S1P3 antag-1, INS promoter inh)
COc1ccccc1-[n+]1c(C)cc(/C=C2\Sc3ccccc3N2C)cc1C	S1P3 antag-1 57 (no result: INS promoter inh) | S1P3 antag-2 39
CCC(C)NC(=O)Cc1c(OC)ccc2cc(Br)ccc12 (stereo unspecified)	S1P3 antag-1 33 (no result: INS promoter inh) | S1P3 antag-2 inactive
S=C(Nc1ccccc1)N1N=C(c2cccs2)CC1c1cccs1 (stereo unspecified)	S1P3 antag-1 30 (no result: INS promoter inh) | S1P3 antag-2 inactive
Cc1cc(NNC(=O)Nc2cccc(Cl)c2)nc2c1c(C)nn2C	S1P3 antag-1 32 (no result: INS promoter inh) | S1P3 antag-2 inactive
O=C(N/N=C\C=C\c1ccco1)C1COc2ccccc2O1 (stereo unspecified)	S1P3 antag-1 28 (no result: INS promoter inh) | S1P3 antag-2 inactive
CCN1/C(=C/c2cc[n+](CCCS(=O)(=O)[O-])c3ccccc23)Sc2ccccc21	none (no result: INS promoter inh)
CCC(C)NC(=O)C1CCN(Cc2ccc(OC)cc2OC)CC1 (stereo unspecified)	none (no result: S1P4 antag, S1P4 agonist, S1P3 antag-1, INS promoter inh)
C=CCn1c(SCC(=O)Nc2ccc(OC)cc2)nnc1-c1ccncc1	none (no result: S1P4 antag, S1P4 agonist, S1P3 antag-1, INS promoter inh)
CCN1/C(=C/c2ccc3cc(C)ccc3[n+]2CC)Sc2cc(C)c(C)cc21	S1P3 antag-1 31, PGE2 EP2 inh 76 (no result: INS promoter inh) | S1P3 antag-2 inactive
C(=N\NC1=Nc2cccc3cccc1c23)/c1ccccn1	S1P3 antag-1 29 | S1P3 antag-2 inactive
COCCn1nnnc1C(c1cc2cc(C)c(C)cc2[nH]c1=O)N(Cc1ccccc1)Cc1ccco1 (stereo unspecified)	none (no result: S1P4 antag, S1P4 agonist, S1P3 antag-1, INS promoter inh)
Cc1cc(Nc2cccc(Cl)c2)nc(NCc2ccccc2)n1	S1P3 antag-1 32 (no result: INS promoter inh) | S1P3 antag-2 inactive
CCOC(=O)C(C)Sc1nnc(CSc2nc(C)cc(C)n2)n1-c1ccc(OC)cc1 (stereo unspecified)	none (no result: S1P4 antag, S1P4 agonist, S1P3 antag-1, INS promoter inh)
CCOc1nc(-c2ccc(Cl)cc2)nc2ccccc12	S1P3 antag-1 39 | S1P3 antag-2 inactive
Cc1ccccc1NC(=O)/C=C/c1ccc([N+](=O)[O-])s1	S1P3 antag-1 36 (no result: INS promoter inh) | S1P3 antag-2 42
Cc1ccccc1NC(=O)c1cc2nc(-c3ccco3)cc(C(F)(F)F)n2n1	none (no result: S1P4 antag, S1P4 agonist, S1P3 antag-1, INS promoter inh)
OC1(C2CNc3ccccc3C2)CCNCC1 (stereo unspecified)	none (no result: S1P4 antag, S1P4 agonist, S1P3 antag-1, INS promoter inh)
CC(C)(C)c1nc2scc(-c3ccc(Br)cc3)c2c(=O)o1	S1P3 antag-1 29 | S1P3 antag-2 inactive
COc1ccc(-[n+]2c(C)cc(/C=C3\Sc4ccccc4N3C)cc2C)cc1	S1P3 antag-1 50 | S1P3 antag-2 30
CCN1/C(=C/c2ccc3cc(C)ccc3[n+]2CC)Sc2ccccc21	S1P3 antag-1 33, PGE2 EP2 inh 55 | S1P3 antag-2 34
CC(NC(=O)CCC(=O)c1ccc(F)cc1)C1CC2CCC1C2 (stereo unspecified)	none (no result: INS promoter inh)
CCOc1ccc(C(=O)c2cc([N+](=O)[O-])ccc2N2CCOCC2)cc1	S1P3 antag-1 33 | S1P3 antag-2 inactive
CCOC(=O)c1c(NC(=O)COC(=O)Cn2cnc3ccccc32)sc(C)c1C	none (no result: INS promoter inh)
CCCOc1ccc(Cn2c(=O)oc3ccc(C)cc32)cc1OC	none
OC(CN1CCOCC1)c1ccc(F)cc1 (stereo unspecified)	S1P3 antag-1 37 (no result: INS promoter inh) | S1P3 antag-2 inactive
CCCNC(=O)Cn1cnc2sc(C(=O)N3CCN(Cc4ccc5c(c4)OCO5)CC3)c(C)c2c1=O	S1P3 antag-1 30 | S1P3 antag-2 inactive
C=C(C)CN1CCN(Cc2cnn(Cc3ccccc3)c2C)CC1	none (no result: S1P4 antag, S1P4 agonist, S1P3 antag-1, INS promoter inh)
Cc1ccc(NC(=O)C2(c3ccc([N+](=O)[O-])cc3)CCCC2)cc1	S1P3 antag-1 48 | S1P3 antag-2 50
Cc1cccc2cc(C#N)c(SCC(=O)c3ccc4c(c3)OCCO4)nc12	none (no result: S1P4 antag, S1P4 agonist, S1P3 antag-1, INS promoter inh)
N#CCc1nc2ccccc2o1	none (no result: S1P4 antag, S1P4 agonist, S1P3 antag-1, INS promoter inh)
COc1ccc(C(=O)c2ccc(OC)c(Br)c2)cc1Br	none (no result: INS promoter inh)
C=CC[n+]1ccc(/C=C2\C=Cc3cc(C)ccc3N2CC)c2ccccc21	S1P3 antag-1 30 (no result: INS promoter inh) | S1P3 antag-2 39
COc1cc(C2C(C#N)=C(N)Oc3n[nH]c(-c4ccc(F)cc4)c32)ccc1OCC(N)=O (stereo unspecified)	none (no result: S1P4 antag, S1P4 agonist, S1P3 antag-1, INS promoter inh)
O=C(CSCc1ccc(Cl)cc1)Nc1ccccc1O	none (no result: INS promoter inh)
CCCOc1ccc(/C=N\NC(=O)CCc2n[nH]c(=O)[nH]c2=O)cc1OC	S1P3 antag-1 29 | S1P3 antag-2 inactive
